From article PMC5540273 (PLoS ONE, 2017)

system: MARK3; settings: concentration: 1 μM,replicates: in singlicate; n = 1
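Further: KINOMEscan kinase panel screen.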

Row | Structure (SMILES) | %Inh
1 | CSc1nccc(-c2c(-c3ccc(F)cc3)ncn2CCCN2CCOCC2)n1.Cl [SB-217146] | 40%
2 | CC(=O)Nc1nc2cnc(Nc3cc(NC(=O)c4cccc(CC(C)(C)C#N)c4)ccc3C)nc2s1 | 0%
3 | C[C@@H](Oc1cc(-n2cnc3ccc(-c4ccncc4)cc32)sc1C(N)=O)c1ccccc1Cl [GSK483724] | 0%
4 | CS(=O)c1ccc(-c2coc3ccc(-c4n[nH]c(=O)o4)cc23)cc1 (centres unmarked) | 0%
5 | CS(=O)(=O)Nc1ccc(-c2ccnc3[nH]ccc23)cc1 [GSK993273] | 0%
6 | Cl.Cl.NC[C@H](CC1CCCCC1)NC(=O)c1ccc(-c2ccnc3[nH]ccc23)s1 [GSK1581428] | 74%
7 | COc1cc2nccc(Nc3ccc(Oc4ccccc4)cc3)c2cc1OC.Cl [GI261656] | 0%
8 | COc1cc2c(Nc3ccc(NC(=O)c4ccccc4)cc3)ncnc2cc1OCCCN1CCOCC1 [GSK301329] | 0%
9 | Cn1ccc2ncnc(Oc3ccc(NC(=O)Nc4cccc(C(F)(F)F)c4)c(F)c3)c21 | 8%
10 | O=C(NOCC1CC1)c1cc(Br)c(F)c(F)c1Nc1ccc(I)cc1Cl | 0%
11 | O=C1NCCc2[nH]c(-c3ccncc3)cc21 | 25%
12 | Cc1n[nH]c2cc(Nc3ccnc(Nc4cccc(CN5CCOCC5)c4)n3)ccc12 [GW682569] | 0%
13 | COc1cccc(C2=C(Nc3cccc(Cl)c3)C(=O)NC2=O)c1 [SB-341556] | 17%
14 | COc1cccc(CNC(=O)NC2CCN(c3ccnc(Nc4cc(OC)c(OC)c(OC)c4)n3)C2)c1 (centres unmarked) [GSK1379765] | 0%
15 | Cl.Nc1n[nH]c2cc(-c3ccccn3)ccc12 [GSK2189892] | 10%
16 | Cc1ccc(CC(=O)N2CCc3cc(-c4cn(C)c5ncnc(N)c45)ccc32)cc1 [GSK2634758] | 0%
17 | CN(c1ccc2c(c1)nc(NCc1ccc(F)cc1)n2C)c1ccnc(Nc2ccc(CS(C)(=O)=O)cc2)n1.Cl [GW813244] | 0%
18 | Cl.c1ccc(Oc2ccc(Nc3ccnc4cc(-c5ccc(CN6CCNCC6)o5)ccc34)cc2)nc1 [GW567142] | 39%
19 | CC(C)S(=O)(=O)N1CCN(Cc2ccc3c(c2)nc(NC(=O)c2ccsc2)n3C[C@H](O)c2ccccc2)CC1 [GW635815] | 43%
20 | Cc1nnc(-c2ccc3occ(-c4ccc(S(C)=O)cc4)c3n2)o1 (centres unmarked) | 0%
21 | OCCn1cc(-c2cnc3nnn(Cc4ccc5ncccc5c4)c3n2)cn1 | 0%
22 | CCn1c(-c2nonc2N)nc2cncc(CNC3CCNCC3)c21.Cl [SB-747651] | 2%
23 | NC(=O)c1ccc(-c2cc3ncnc(SCC(=O)O)c3s2)cc1 | 0%
24 | Cn1cc(-c2cccc3c(N)c(C(N)=O)nnc23)cn1 | 0%
25 | CCCC(=O)Nc1n[nH]c2ncccc12 [SB-601436] | 0%

system: MARK4; settings: concentration: 1 μM,replicates: in singlicate; n = 1

Row | Structure (SMILES) | %Inh
26 | CC(=O)Nc1ccc(-c2cc3ncnc(SCC(=O)O)c3s2)cc1 | 2%
27 | Cn1ccc2ncnc(Oc3ccc(NC(=O)Nc4cc(C(C)(C)C)on4)c(Cl)c3)c21 | 14%
28 | O=C(Nc1cccc(Oc2ccc3nccn3n2)c1)Nc1cccc(C(F)(F)F)c1 | 24%
29 | COC(=O)c1cccc(NC(=O)NC2CCN(c3ccnc(NCc4ccc(F)cc4)n3)CC2)c1 [GSK1379860] | 0%
30 | CN(c1cccc(CNc2nc(Nc3ccc4c(c3)CC(=O)N4)ncc2C(F)(F)F)c1)S(C)(=O)=O | 56%
31 | Cn1ccc2ncnc(Oc3ccc(NC(=O)Nc4cccc(C(F)(F)F)c4)c(Cl)c3)c21 | 0%
32 | C[C@@H](Oc1cc(-n2cnc3cc(-c4cnn(C)c4)ccc32)sc1C(N)=O)c1ccccc1Cl [GSK580432] | 59%
33 | COC(=O)Nc1nc2cc(Oc3ccc(NC(=O)Nc4cc(C(F)(F)F)ccc4Cl)cc3)ccc2[nH]1.Cl [GW697465] | 0%
34 | O=c1[nH]cc(-c2ccc(O)cc2)c2sc(-c3ccncc3)cc12 [GSK1033723] | 1%
35 | C[C@@H]1CCN(C(=O)N2CCCC2)C[C@@H]1N(C)c1ncnc2[nH]ccc12 | 5%
36 | COc1ccc(Nc2nccc(N3CCC(NC(=O)c4cccc(C#N)c4)C3)n2)cc1 (centres unmarked) [GSK1379730] | 9%
37 | CN(c1ccccc1CNc1nc(Nc2ccc3c(c2)CC(=O)N3)ncc1C(F)(F)F)S(C)(=O)=O | 67%
38 | CSc1nccc(-c2c(-c3ccc(F)cc3)ncn2CCCN2CCOCC2)n1.Cl [SB-217146] | 20%
39 | CC(=O)Nc1nc2cnc(Nc3cc(NC(=O)c4cccc(CC(C)(C)C#N)c4)ccc3C)nc2s1 | 8%
40 | C[C@@H](Oc1cc(-n2cnc3ccc(-c4ccncc4)cc32)sc1C(N)=O)c1ccccc1Cl [GSK483724] | 20%
41 | CS(=O)c1ccc(-c2coc3ccc(-c4n[nH]c(=O)o4)cc23)cc1 (centres unmarked) | 22%
42 | CS(=O)(=O)Nc1ccc(-c2ccnc3[nH]ccc23)cc1 [GSK993273] | 6%
43 | Cl.Cl.NC[C@H](CC1CCCCC1)NC(=O)c1ccc(-c2ccnc3[nH]ccc23)s1 [GSK1581428] | 24%
44 | COc1cc2nccc(Nc3ccc(Oc4ccccc4)cc3)c2cc1OC.Cl [GI261656] | 0%

Row | Structure (SMILES) | %Inh
45 | COc1cc2c(Nc3ccc(NC(=O)c4ccccc4)cc3)ncnc2cc1OCCCN1CCOCC1 [GSK301329] | 0%
46 | Cn1ccc2ncnc(Oc3ccc(NC(=O)Nc4cccc(C(F)(F)F)c4)c(F)c3)c21 | 0%
47 | O=C(NOCC1CC1)c1cc(Br)c(F)c(F)c1Nc1ccc(I)cc1Cl | 0%
48 | O=C1NCCc2[nH]c(-c3ccncc3)cc21 | 11%
49 | Cc1n[nH]c2cc(Nc3ccnc(Nc4cccc(CN5CCOCC5)c4)n3)ccc12 [GW682569] | 0%
50 | COc1cccc(C2=C(Nc3cccc(Cl)c3)C(=O)NC2=O)c1 [SB-341556] | 0%
51 | COc1cccc(CNC(=O)NC2CCN(c3ccnc(Nc4cc(OC)c(OC)c(OC)c4)n3)C2)c1 (centres unmarked) [GSK1379765] | 1%
52 | Cl.Nc1n[nH]c2cc(-c3ccccn3)ccc12 [GSK2189892] | 0%
53 | Cc1ccc(CC(=O)N2CCc3cc(-c4cn(C)c5ncnc(N)c45)ccc32)cc1 [GSK2634758] | 12%
54 | CN(c1ccc2c(c1)nc(NCc1ccc(F)cc1)n2C)c1ccnc(Nc2ccc(CS(C)(=O)=O)cc2)n1.Cl [GW813244] | 8%
55 | Cl.c1ccc(Oc2ccc(Nc3ccnc4cc(-c5ccc(CN6CCNCC6)o5)ccc34)cc2)nc1 [GW567142] | 0%
56 | CC(C)S(=O)(=O)N1CCN(Cc2ccc3c(c2)nc(NC(=O)c2ccsc2)n3C[C@H](O)c2ccccc2)CC1 [GW635815] | 18%
57 | Cc1nnc(-c2ccc3occ(-c4ccc(S(C)=O)cc4)c3n2)o1 (centres unmarked) | 0%
58 | OCCn1cc(-c2cnc3nnn(Cc4ccc5ncccc5c4)c3n2)cn1 | 0%
59 | CCn1c(-c2nonc2N)nc2cncc(CNC3CCNCC3)c21.Cl [SB-747651] | 0%
60 | NC(=O)c1ccc(-c2cc3ncnc(SCC(=O)O)c3s2)cc1 | 0%
61 | Cn1cc(-c2cccc3c(N)c(C(N)=O)nnc23)cn1 | 18%
62 | CCCC(=O)Nc1n[nH]c2ncccc12 [SB-601436] | 0%
